# Results: article PMC11062922 (Nature Chemical Biology, 2023)
# Like-named read-outs stand apart in the source and are kept apart here.
# Assays:
# Set-up in all cases: species or system human, MV4-11 + K-562 + COLO205 + SK-N-BE2 + OVCAR-8
# CDC42 = conditions: read-out: apparent Kd, n = 1
# CSNK1A1 = conditions: read-out: apparent Kd, n = 1
# CSNK1D = conditions: read-out: apparent Kd, n = 1
# CSNK1E = conditions: read-out: apparent Kd, n = 1
# MAPK10 = conditions: read-out: apparent Kd, compound concentrations: 100 nM and 1000 nM (sheet 'Samples'), n = 1
# MAPK14 = conditions: read-out: apparent Kd, n = 1
# MAPK9 = conditions: read-out: apparent Kd, compound concentrations: 100 nM and 1000 nM (sheet 'Samples'), n = 1
# MAPKAPK2 = conditions: read-out: apparent Kd, n = 1
# RIPK2 = conditions: read-out: apparent Kd; compound concentrations: 100 nM and 1000 nM (sheet 'Samples'), CATDS: 9.29117270749487E-2; n = 1
# CDK16 = conditions: read-out: apparent Kd, n = 1
# CDKL5 = conditions: read-out: apparent Kd; compound concentrations:100 nM and 1000 nM (sheet 'Samples'); n = 1
# GSK3A = conditions: read-out: apparent Kd, n = 1
# GSK3B = conditions: read-out: apparent Kd, n = 1
# CDK12 = conditions: read-out: apparent Kd; compound concentrations: 100 nM and 1000 nM (sheet 'Samples'), CATDS: 0.16242687072241299; n = 1
# CDK13 = conditions: read-out: apparent Kd; compound concentrations: 100 nM and 1000 nM (sheet 'Samples'), CATDS: 0.16446533875215399; n = 1
# MAPK8 = conditions: read-out: apparent Kd; compound concentrations: 100 nM and 1000 nM (sheet 'Samples'), CATDS: 0.17846593111563799; n = 1
# CDK17 = conditions: read-out: apparent Kd, n = 1
# CLK1 = conditions: read-out: apparent Kd, n = 1
# CLK4 = conditions: read-out: apparent Kd, n = 1
# DYRK1A = conditions: read-out: apparent Kd, n = 1
# ICK = conditions: read-out: apparent Kd; compound concentrations: 100 nM and 1000 nM (sheet 'Samples'), CATDS: 7.1463639855973302E-2; n = 1
# PRKCA = conditions: read-out: apparent Kd; compound concentrations: 100 nM and 1000 nM (sheet 'Samples'), CATDS: 6.1825082982023397E-2; n = 1
# PRKCB = conditions: read-out: apparent Kd; compound concentrations: 100 nM and 1000 nM (sheet 'Samples'), CATDS: 5.6210904808559101E-2; n = 1
# PRKCD = conditions: read-out: apparent Kd; compound concentrations: 100 nM and 1000 nM (sheet 'Samples'), CATDS: 6.6135854236704303E-2; n = 1
# SLK = conditions: read-out: apparent Kd; compound concentrations: 100 nM and 1000 nM (sheet 'Samples'), CATDS: 5.3656939950023998E-2; n = 1
# CDK2 = conditions: read-out: apparent Kd; compound concentrations:100 nM and 1000 nM (sheet 'Samples'); n = 1
# CSNK2A1;CSNK2A3 = conditions: read-out: apparent Kd; compound concentrations:100 nM and 1000 nM (sheet 'Samples'); n = 1
# CSNK2A2 = conditions: read-out: apparent Kd; compound concentrations:100 nM and 1000 nM (sheet 'Samples'); n = 1
# TGFBR2 = conditions: read-out: apparent Kd; compound concentrations:100 nM and 1000 nM (sheet 'Samples'); n = 1
# DJA1 = tested on: T1, DJA1; conditions: read-out: apparent Kd, n = 1
# T1 construct: gene DNAJA1
# HSP90AA1 = conditions: read-out: apparent Kd; compound concentrations: 100 nM and 1000 nM (sheet 'Samples'), CATDS: 0.12399635685572399; n = 1
# HSP90B1 = conditions: read-out: apparent Kd; compound concentrations: 100 nM and 1000 nM (sheet 'Samples'), CATDS: 0.12934168659945999; n = 1
# HSPE1 = conditions: read-out: apparent Kd; compound concentrations: 100 nM and 1000 nM (sheet 'Samples'), CATDS: 0.19606542414911901; n = 1
# PGK1 = conditions: read-out: apparent Kd; compound concentrations: 100 nM and 1000 nM (sheet 'Samples'), CATDS: 0.21364088639266299; n = 1
# PKM = conditions: read-out: apparent Kd; compound concentrations: 100 nM and 1000 nM (sheet 'Samples'), CATDS: 0.14448823643602399; n = 1
# ERBB3 = conditions: read-out: apparent Kd; compound concentrations:100 nM and 1000 nM (sheet 'Samples'); n = 1
# RAB14 = conditions: read-out: apparent Kd; compound concentrations:100 nM and 1000 nM (sheet 'Samples'); n = 1
# PRKCQ = conditions: read-out: apparent Kd; compound concentrations:100 nM and 1000 nM (sheet 'Samples'); n = 1
# [1] = compound concentrations:100 nM and 1000 nM (sheet 'Samples')
smiles,measurement,setting,value
Fc1ccc(-c2nc3n(c2-c2ccncc2)CCS3)cc1 [GI98581X],potency estimated from few doses,"CDC42; compound concentrations: 100 nM and 1000 nM (sheet 'Samples'), CATDS: 8.3198711436125394E-2",1530 nM
same,potency estimated from few doses,"CSNK1A1; compound concentrations: 100 nM and 1000 nM (sheet 'Samples'), CATDS: 8.7123517988238197E-2",1320 nM
same,potency estimated from few doses,"CSNK1D; compound concentrations: 100 nM and 1000 nM (sheet 'Samples'), CATDS: 0.37273157205877999",87.9 nM
same,potency estimated from few doses,"CSNK1E; compound concentrations: 100 nM and 1000 nM (sheet 'Samples'), CATDS: 0.16724223379061501",304 nM
same,potency estimated from few doses,MAPK10; CATDS: 0.11305020597261101,666 nM
same,potency estimated from few doses,"MAPK14; compound concentrations: 100 nM and 1000 nM (sheet 'Samples'), CATDS: 9.3591045937798004E-2",1070 nM
same,potency estimated from few doses,MAPK9; CATDS: 8.8395799729483998E-2,1260 nM
same,potency estimated from few doses,"MAPKAPK2; compound concentrations: 100 nM and 1000 nM (sheet 'Samples'), CATDS: 0.13823017842708299",435 nM
same,potency estimated from few doses,RIPK2,1090 nM
CN(C)CCCC(=O)Nc1n[nH]c2nnc(-c3ccccc3)cc12.Cl [SB-627772-A],potency estimated from few doses,CDK16; [1],1840 nM
same,potency estimated from few doses,CDKL5,4.6 nM
same,potency estimated from few doses,GSK3A; [1],6.15 nM
same,potency estimated from few doses,GSK3B; [1],17.1 nM
CN(C)C/C=C/C(=O)Nc1ccc(C(=O)N2CCC[C@@H](Nc3ncc(Cl)c(-c4c[nH]c5ccccc45)n3)C2)cc1 [THZ531],potency estimated from few doses,CDK12,1800 nM
same,potency estimated from few doses,CDK13,1740 nM
same,potency estimated from few doses,MAPK10; CATDS: 0.33495043269217101,434 nM
same,potency estimated from few doses,MAPK8,1410 nM
same,potency estimated from few doses,MAPK9; CATDS: 0.23956411042419101,760 nM
Cl.Cn1cc(C2=C(c3cccc(NCC(O)CO)c3)C(=O)NC2=O)c2cc(Cl)ccc21 (stereo not drawn) [RO3303724-001],potency estimated from few doses,"CDK16; compound concentrations: 100 nM and 1000 nM (sheet 'Samples'), CATDS: 8.3420011221061796E-2",435 nM
same,potency estimated from few doses,"CDK17; compound concentrations: 100 nM and 1000 nM (sheet 'Samples'), CATDS: 6.9472696820348595E-2",789 nM
same,potency estimated from few doses,"CLK1; compound concentrations: 100 nM and 1000 nM (sheet 'Samples'), CATDS: 0.14144162064954499",89.4 nM
same,potency estimated from few doses,"CLK4; compound concentrations: 100 nM and 1000 nM (sheet 'Samples'), CATDS: 0.121885472090614",140 nM
same,potency estimated from few doses,"DYRK1A; compound concentrations: 100 nM and 1000 nM (sheet 'Samples'), CATDS: 6.0885213450921502E-2",1290 nM
same,potency estimated from few doses,"GSK3A; compound concentrations: 100 nM and 1000 nM (sheet 'Samples'), CATDS: 0.52335848110550598",1.59 nM
same,potency estimated from few doses,"GSK3B; compound concentrations: 100 nM and 1000 nM (sheet 'Samples'), CATDS: 0.436012050591219",2.26 nM
same,potency estimated from few doses,ICK,716 nM
same,potency estimated from few doses,PRKCA,1210 nM
same,potency estimated from few doses,PRKCB,1830 nM
same,potency estimated from few doses,PRKCD,939 nM
same,potency estimated from few doses,SLK,2310 nM
CC(C)COC(=O)c1ccc2c(c1)/C(=C/Nc1ccc(S(N)(=O)=O)cc1)C(=O)N2 [GW416981X],potency estimated from few doses,CDK16; [1],964 nM
same,potency estimated from few doses,CDK2,587 nM
same,potency estimated from few doses,CDKL5,1290 nM
same,potency estimated from few doses,CLK4; [1],1480 nM
same,potency estimated from few doses,CSNK2A1;CSNK2A3,477 nM
same,potency estimated from few doses,CSNK2A2,246 nM
same,potency estimated from few doses,TGFBR2,1860 nM
Cn1cc(C2=C(c3c4n(c5ccccc35)CCCC4)C(=O)NC2=O)c2ccccc21 [RO0318259-000],potency estimated from few doses,"CDC42; compound concentrations: 100 nM and 1000 nM (sheet 'Samples'), CATDS: 0.12762221298853901",1480 nM
same,potency estimated from few doses,"DJA1; compound concentrations: 100 nM and 1000 nM (sheet 'Samples'), CATDS: 0.11539226669729399",1920 nM
same,potency estimated from few doses,HSP90AA1,1590 nM
same,potency estimated from few doses,HSP90B1,1440 nM
same,potency estimated from few doses,HSPE1,644 nM
same,potency estimated from few doses,PGK1,561 nM
same,potency estimated from few doses,PKM,1130 nM
NC(=O)c1ccc(Oc2nccc(-c3c(-c4ccc(F)cc4)ncn3C3CCNCC3)n2)cc1 [SB-242718],potency estimated from few doses,CDC42; [1],922 nM
same,potency estimated from few doses,CSNK1A1; [1],2320 nM
same,potency estimated from few doses,CSNK1D; [1],246 nM
same,potency estimated from few doses,CSNK1E; [1],642 nM
same,potency estimated from few doses,ERBB3,1430 nM
same,potency estimated from few doses,MAPK14; [1],476 nM
same,potency estimated from few doses,MAPKAPK2; [1],18.3 nM
same,potency estimated from few doses,RAB14,1380 nM
CCN1CCC(CC(=O)Nc2n[nH]c3nnc(-c4cccc(F)c4F)cc23)CC1.O=C(O)[C@H](O)[C@@H](O)C(=O)O [SB-698596-AC],potency estimated from few doses,CDK16; [1],53.3 nM
same,potency estimated from few doses,CDK17; [1],995 nM
same,potency estimated from few doses,CDKL5,46.9 nM
same,potency estimated from few doses,CLK1; [1],693 nM
same,potency estimated from few doses,CLK4; [1],1420 nM
same,potency estimated from few doses,DYRK1A; [1],1520 nM
same,potency estimated from few doses,"GSK3A; compound concentrations: 100 nM and 1000 nM (sheet 'Samples'), CATDS: 0.61035791771228698",0.905 nM
same,potency estimated from few doses,GSK3B; [1],2.33 nM
CNc1nc(-c2ccc3c(N)n[nH]c3c2)cc(N2C[C@@H](C(=O)Nc3ccccc3)CC[C@H]2C)n1 [GSK2298859A],potency estimated from few doses,CDC42; [1],2140 nM
same,potency estimated from few doses,DJA1; [1],880 nM
same,potency estimated from few doses,PRKCQ,1800 nM
